Source: PubChem BioAssay
Values without a mark were called inactive. Activity calls are given as the source filed them.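 The calls were made as follows, unless noted: active = inhibition above 50%; inactive = the rest.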

Assay: antimalarial activity against Dd2 strain (AID 2302;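 active = growth inhibition above 50% at the single 2 µM test dose, taken to imply half-maximal potency below 2 µM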;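 also: 0% = DMSO untreated growth and 100% = chloroquine plus artemisinin killed control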)
Details: P. falciparum Dd2 in RBCs, LDH growth readout, 72 h; at 2 µM; stronger effect = higher value

| SMILES | growth inhibition |
| --- | --- |
| COc1ccc(C=C2SC(=O)NC2=Nc2ccccc2)c(OC)c1 | 89% (active) |
| Cc1nnsc1C(=O)Nc1ccc(-c2ccc(-c3nc4ccccc4[nH]3)s2)cc1 | 38% |
| C=CCc1cc(Br)ccc1OCCCON1C(N)=NC(N)=NC1(C)C | 97% (active) |
| CCOc1c(OC)ccc2c1CCN(CCN1CCC(CNC(=O)c3ccc(-c4ccc(C(F)(F)F)cc4)cc3)CC1)C2 | 21% |
| C(=N\Nc1nccc2sc(-c3cccnc3)cc12)/c1ccncc1 | 94% (active) |
| O=C(C=Cc1ccc(Cl)c(Cl)c1)NCCCCCN1CCCC(CCCNS(=O)(=O)c2ccc(Br)cc2)C1 (stereo not drawn) | 5% |
| COc1cc(OCCCN(C)Cc2ccc(OC)c(OC)c2)ccc1NC(=O)c1cccc2c(=O)c3cccc(F)c3[nH]c12 | 62% (active) |
| Cc1ccc(NC(=O)NC2CCN(CCCCCNC(=O)[C@@H]3C[C@H]3c3ccc(Cl)c(Cl)c3)CC2)cc1 | 19% |
| CN(C)S(=O)(=O)c1cc(-c2ccc3nccc(-c4cccc(S(N)(=O)=O)c4)c3c2)cnc1N | 98% (active) |
| O=S(=O)(c1cc(Cl)ccc1Cl)N1CCCCC(c2ccc(C(F)(F)F)cc2)=N1 | 68% (active) |
| Oc1cccc(-c2nc(-c3ccccc3)c(-c3ccc(Oc4ccc(-c5[nH]c(-c6cccc(O)c6)nc5-c5ccccc5)cc4)cc3)[nH]2)c1 | 96% (active) |

Assay: HepG2 cytotoxicity, primary screen, cytotoxicity control for P. falciparum antimalarial project, cell-based, ATP luminescence (AID 2303);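 also: 0% = DMSO wells and 100% = digitonin-killed cells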
Details: HepG2 viability, 24-48 h, at 10 µM, stronger effect = higher value

| SMILES | inhibition |
| --- | --- |
| COc1cc(NC(=O)c2sc(-c3ccc(Cl)cc3)cc2NC(=O)c2cccc(N(C)C)c2)ccc1OCCN1CCCC1 | 49% |
| O=C(Nc1ccc(F)c([N+](=O)[O-])c1)Nc1cc(C(F)(F)F)ccc1Cl | 5% |
| COc1cc(CN2CCC(C(=O)Nc3ccc(-c4cccc(C)c4)cc3)CC2)ccc1O | 25% |
| CN1CCN(c2ccnc3ccc(NC(=O)N(C)c4ccc(Cl)c(Cl)c4)cc23)CC1 | 5% |
| CCCCc1ccc(C(=O)Nc2ccc3nc(N4CCN(C)CC4)cc(C)c3c2)cc1 | 44% |
| Cc1cc2nc(/N=C(\N)NC(=O)NC3CCCCC3)nc(C)c2cc1C | 20% |
| CC(C)N1CCN(C(CN2CCN(CCCOc3ccc(-c4ccccc4)cc3)CC2)c2ccc(F)cc2)CC1 (stereo not drawn) | 100% (active) |
| COc1cc2nc(N(C)C)nc(Nc3ccc(OCc4ccccc4)cc3)c2cc1OC | 91% (active) |
| COc1ccccc1-c1cc(C(=O)N2CCN(S(=O)(=O)c3ccc(C)cc3)CC2)[nH]n1 | -12% |
| Cc1noc(C)c1-c1cccc(CNCc2cccc(-c3ccc(-c4nc5ccccc5[nH]4)s3)c2)c1 | 24% |
| CNC(=O)NC1=NC(C)(C)N(OCc2ccc(Cl)c(Cl)c2)C(NC(=O)NC)=N1 | 1% |
| CSC1=NC2(CC(c3cccc(C)c3)c3cc(Cl)c(O)cc3O2)CC(C)(C)N1 (stereo not drawn) | 0% |
| Cc1ccc(F)c(OC2CCN(c3ccc(C(=O)NC4CC4)cn3)CC2)c1 | 10% |
| Nc1cccc(CNCc2cccc(-c3ccc(-c4nc5ccc(C(F)(F)F)cc5[nH]4)cc3)c2)c1 | 6% |
| CCCCCCCCn1ccc(=N)cc1 | 49% |
| CC(C)N1CCCN(C(=O)C2CCN(c3ccc(C(=O)N4CCCC4)cn3)CC2)CC1 | 41% |
| COc1ccc2nc(C)cc(Nc3ccc(Oc4ccc5ccccc5c4)c(Cl)c3)c2c1 | 40% |
| CCOc1ccc2c(NN=Cc3cccc(Cl)c3)cc(C)nc2c1 | -5% |
| Nc1nc(N)c2cc(Sc3ccc4ccccc4c3)ccc2n1 | 66% (active) |
| COC(=O)c1ccc2nc(-c3ccc(/C=C/C(=O)NC4CCN(Cc5ccccc5)CC4)cc3)[nH]c2c1 | 12% |
| O=C(NC1CC1)c1cnc(N2CCC(OCc3ccccc3)CC2)c(Cl)c1 | -5% |
| C[C@@H](COc1ccc(-c2ccccc2)cc1)CON1C(N)=NC(N)=NC1(C)C | 62% (active) |
| Cc1ccc2nc(Nc3ccc(Nc4nc5ccc(C)cc5[nH]4)c(C)c3)[nH]c2c1 | 12% |
| Cc1cc(N2CCOCC2)nc2ccc(NC(=O)c3cccc([N+](=O)[O-])c3)cc12 | 0% |
| Cc1cc(C2CCN(CCCCNC(=O)c3ccc(NC(=O)c4ccc(Cl)cc4)cc3)CC2)c(C)cc1OCc1ccncc1 | 33% |
| N#Cc1ccc(C=Cc2nccc3c2[nH]c2ccccc23)cc1 | 33% |
| Cc1ccc(F)cc1-c1cc(N2CCCN(C(=O)c3ccc(Br)o3)CC2)ncn1 | 0% |
